Screening results from PubChem BioAssay.
HT1080 IDH1KD tx – qHTS for induction of synthetic lethality in tumor cells producing 2HG: qHTS for the HT-1080-IDH1KD cell line. HT-1080 IDH1 knockdown viability, ATP luminescence, 48 h. Potency, µM (top dose mostly 46.1 µM), for the others: at the top dose activity, negative = toxicity, hits mostly cytotoxic. 360,000 tested, 2% active;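 also: potency is read from the fitted curve at half-maximal effect; 0% = DMSO wells and -100% = cell-free medium wells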
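Cytotoxicity counter-line: IDH1KD HT-1080, 48 h, CellTiter-Glo. Curves classed by r2, magnitude and activity.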
IL1B secr inh – qHTS for Inhibitors of Inflammasome Signaling: IL-1-beta AlphaLISA Primary Screen; THP-1 LPS/ATP IL-1B secretion, AlphaLISA, 16 h; active compounds read low; activity change, % at 57.5 µM; 360,000 tested, 4.7% active; AID 743279, 2014; in the data active = activity change below about -50%; inconclusive = mostly about -30% to -49%
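THP-1 cells pretreated 1 hr with compounds (up to 57.5 uM final), then stimulated with LPS (250 ng/mL final) plus ATP (1.25 mM final); secreted IL-1B measured by AlphaLISA after 16 hr, decreased signal indicating inhibition.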
KB-V1 cytotox – qHTS assay for MDR1-selective chemotherapeutics: Primary screen using the drug-selected MDR subline cells KB-V1. 400,000 tested, 3.4% active. Potency, µM (highest dose often 46.1 µM), most hits filed as cytotoxic. KB-V1 MDR cells viability, CellTiter-Glo, 72 h. AID 1347076, 2019; also: potency is read from the fitted curve at half-maximal effect; nearly all actives have a fitted effect of over 60% in size
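Drug-selected KB-V1 cells, grown in DMEM lacking phenol red with 10% FBS, receive compound titrations; after three days at 37 degrees C, surviving cell ATP is quantified by CellTiter-Glo luminescence and responses normalized and curve-fitted.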
KB-3-1 cytotox – qHTS assay for MDR1-selective chemotherapeutics: Primary screen using the parental adenocarcinoma cell KB-3-1; KB-3-1 viability, CellTiter-Glo ATP luminescence, 72 h; Potency, µM (doses to about 46.1 µM), hits mostly cytotoxic; 400,000 tested, 1.4% active; AID 1347075, 2019; also: potency is read from the fitted curve at half-maximal effect; nearly all actives have a fitted effect of over 60% in size
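Luminescent ATP read-out (CellTiter-Glo) measures survival of drug-naive KB-3-1 cells after 72 h compound exposure at 37 °C. Titration series was screened from lowest to highest concentration, with DMSO vehicle plates as background controls.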
HT1080NT lethal – qHTS for induction of synthetic lethality in tumor cells producing 2HG: qHTS for the HT-1080-NT fibrosarcoma cell line. 360,000 tested, 1.6% active. Potency, µM (highest dose often 46.1 µM), without a hit: at the highest dose activity, negative = less viability, actives largely listed as cytotoxic. HT-1080-NT fibrosarcoma viability, CellTiter-Glo ATP luminescence, 48 h;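 also: NT is the 2HG producing partner of a matched IDH1 knockdown line; potency is read from the fitted curve at half-maximal effect; 0% = DMSO-treated cells and -100% = media-only wells without cells; nearly all actives have a fitted effect of over 55% in size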
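Viability by CellTiter-Glo luminescence after 48 h compound exposure at 37C of HT-1080-NT cells (750/well, RPMI, 5% FBS). % activity scaled between DMSO wells and medium-only wells, then curve-fitted and categorized by curve class.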
Numbers without * were called inactive; i = inactive; ? = inconclusive; . = no result shown. A selection: hits, their analogues and other compounds. The true share with any hit is near 8.8%. Unless noted, calls follow the shape of the dose curve; as a rule, active = well fitted curve in the direction sought with a large enough effect; inconclusive = small, poorly fitted or top-dose-only effect, or another doubt; inactive = no such curve, though single readings can be large; an effect the other way counts as inactive or inconclusive. Unless noted, % is scaled to controls: 0 for no effect and ±100 for the full control effect.

SMILES	HT1080 IDH1KD tx	IL1B secr inh	KB-V1 cytotox	KB-3-1 cytotox	HT1080NT lethal
CCN(Cc1ccccc1)N=Nc1ccccc1	13%	38	i	i	4%
Cc1cc(Cn2nc(C(=O)NCC3CC3)cc2-c2ccccc2)on1	2%	-23	i	i	-4%
O=[N+]([O-])c1cc(CN2CCCC2)c2cccnc2c1O	?	-3	5.8µM*	?	16µM*
COc1ccc(/C=C2/CCC(CN3CCOCC3)C2=O)cc1 (stereo not drawn)	6.5µM*	-103*	?	?	?
Cn1ccnc1C(=O)c1ccc(NN)c([N+](=O)[O-])c1	?	-217*	i	i	-24%
CCN1C(=O)C(CC(=O)Nc2ccc(F)cc2)N(Cc2ccc3c(c2)OCO3)C1=S (stereo not drawn)	-28%	-60*	?	?	?
COc1ccc(OC)c(NC(=O)C2=C(C)C(=O)OC23CCN(C(C)C)CC3)c1	.	.	i	i	.
CC(C)(C)Nc1c2ccccc2nc2ccccc12	-11%	-92*	i	i	-10%
COc1cc(CNC(=O)c2ccc3nc(Cc4ccccc4)oc3c2)cc(OC)c1OC	.	.	i	26µM*	.
Cc1ccc2cccc(OCc3cccc([N+](=O)[O-])c3)c2n1	0%	-51*	i	i	0%
O=C(/C(=C/O)N=Nc1ccc(Cl)cc1)c1ccncc1	21µM*	-7	i	13µM*	?
CN(CCOc1ccc(Br)cc1)CC(O)COc1ccc(C#N)cc1 (stereo not drawn)	?	-87*	i	?	21µM*
CC(C)OC(=O)CSc1nc2ccccc2s1	13%	6	i	i	10%
Cc1cccc2c(N)c3c(nc12)CCCC3 (tested in a mixture with another compound)	-4%	-21	i	i	3%
Cc1cc(OCC(=O)Nc2ccncc2)cc(C)c1Br	10µM*	-50*	?	?	-23%
CCOc1ccc(CN(C)C(=O)CNC(=O)c2sc3ccccc3c2Cl)cc1	11%	-13	?	i	1%
CC1CN(c2ccc(C(F)(F)F)cc2[N+](=O)[O-])CCN1S(C)(=O)=O (stereo not drawn)	6%	-6	i	i	2%
Nc1nc(SCC(=O)Nc2cc(Cl)ccc2Cl)n[nH]1	-1%	48	?	i	0%
CCc1cc(Cn2nc(-c3ccccc3)cc2C(=O)NCc2cccc(Br)c2)on1	-12%	-53*	23µM*	?	-5%
CCOC(=O)N1CCN(c2ccnc3cc(Cl)ccc23)CC1	-16%	-15	i	i	-6%
O=C1C=CC(=O)c2c(O)c(N3CCN(CCO)CC3)c(Cl)c(O)c21	5.2µM*	-73*	?	5.2µM*	5.8µM*
CC(=O)Cc1nsc(NC(=O)c2ccc(-c3cc(C(F)(F)F)ccc3Cl)o2)n1	11µM*	16	i	i	11µM*
CCOC(=O)c1c(NC(=O)/C=C/c2ccccc2)sc2c1CCCC2	.	.	?	i	.
NC(=O)c1ccsc1NC(=O)c1ccc(N2CCCC2=O)cc1	-19%	-56*	i	i	-23%
Cc1ccc(CCNC(=O)c2ccc(CSCc3ccc(C)cc3)o2)cc1	.	.	i	i	.
Cc1ccc(NC(=O)Cc2nnc(SCC(=O)NC3CCCC3)n2C)c(C)c1	-4%	-10	i	i	0%
